RORgamma inh: ROR gamma (mouse) transcription inhibition. Drosophila S2 Gal4-RORgamma UAS-luciferase reporter, 20 h. Potency, µM (doses to about 53.6 µM), usual class: inhibitors. P51450. 5.4% of 310,000 active; also: nearly all actives have a fitted effect of over 60% in size
Target sequence (P51450 whole entry, looked up, the tested form may be a part): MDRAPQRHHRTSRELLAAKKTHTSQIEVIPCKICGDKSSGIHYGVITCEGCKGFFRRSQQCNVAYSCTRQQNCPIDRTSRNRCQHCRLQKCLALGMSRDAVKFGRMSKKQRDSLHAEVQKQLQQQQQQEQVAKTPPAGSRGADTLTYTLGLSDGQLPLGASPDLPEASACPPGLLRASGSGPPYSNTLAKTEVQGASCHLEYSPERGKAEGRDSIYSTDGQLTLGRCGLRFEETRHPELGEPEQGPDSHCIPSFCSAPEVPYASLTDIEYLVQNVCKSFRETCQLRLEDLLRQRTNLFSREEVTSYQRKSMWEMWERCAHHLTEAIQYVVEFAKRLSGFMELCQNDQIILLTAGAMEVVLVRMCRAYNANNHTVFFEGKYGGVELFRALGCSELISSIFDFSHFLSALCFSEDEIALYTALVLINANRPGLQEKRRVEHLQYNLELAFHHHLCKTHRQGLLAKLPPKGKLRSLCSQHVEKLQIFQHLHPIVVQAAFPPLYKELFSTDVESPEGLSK
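A Gal4/UAS one-hybrid system in insect cells: metallothionein-promoter Gal4–ROR gamma fusion plus Photinus luciferase reporter. Copper sulfate 700 uM final, 20 hr ambient incubation, luminescent detection after 10 min with reagent.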
ELG1 repair inh: inhibitors of ELG1-dependent DNA repair in HEK293T cells; HEK293T ELG1-luciferase reporter, luminescence, 16 h; DNA damage induced by 5-fluorouridine; Potency, µM (titrated, usually from 46.1 µM), actives largely listed as inhibitors; 2.3% of 330,000 active; also: nearly all actives have a fitted effect of over 55% in size
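5-Fluorouridine DNA damage + compound/DMSO, 2,000 cells/well, 16 h, 37 °C/5% CO2. ONE-Glo, 30 min RT, luminescence. Readout = decrease in reporter signal.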
SW480 rereplic: induces DNA re-replication in SW480 colon adenocarcinoma cells; SW480 DNA re-replication, Hoechst DNA content imaging, 48 h; Potency, µM (doses to about 46.1 µM), usual class: activators; 1.8% of 340,000 active; also: nearly all actives have a fitted effect of over 55% in size
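Cells (250 per well) received 23 nL compound or DMSO by pin tool and were kept 48 hr at 37 C, 5% CO2. Nuclei were then stained with Hoechst for 40 min and scanned for DNA content.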
Gal4-VP16 FLuc: Gal4-VP16 reporter inhibition counter-screen | Drosophila S2 Gal4-VP16 UAS-luciferase, luminescence, 20 h | Potency, µM (series often up to 53.6 µM), hits mostly inhibitors | 3.5% of 310,000 active;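 also: Gal4-VP16 expression switched on by copper sulfate through the metallothionein promoter; nearly all actives have a fitted effect of over 50% in size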
MCF10A rereplic: inducers of DNA re-replication in MCF 10A breast cells | MCF 10A DNA re-replication, Hoechst nuclear intensity, 48 h | Potency, µM (highest dose often 46.1 µM), hits mostly activators | 2.9% of 350,000 active | AID 624296; also: nearly all actives have a fitted effect of over 50% in size
Large screens that a line does not name were inactive; ! = not active in a repeat. Sampled rows, rich in hits. Any-hit rate of the full collection: about 10%. Calls follow the shape of the dose curve; as a rule, active = well fitted curve in the direction sought with a large enough effect; inconclusive = small, poorly fitted or top-dose-only effect, or another doubt; inactive = no such curve, though single readings can be large; an effect the other way counts as inactive or inconclusive.

O=C(Nc1cccc(F)c1)N1CCCC2(CCN(C(=O)Oc3ccccc3)CC2)C1	none (no result: ELG1 repair inh, SW480 rereplic, MCF10A rereplic)
CCOc1cc2c(cc1OCC)-n1cccc1C(c1ccc(F)cc1)NC2 (configuration not stated)	ELG1 repair inh inconclusive, MCF10A rereplic inconclusive
CCCCC/C=C\C/C=C\C/C=C\C/C=C\CCCC(=O)NCc1ccoc1	none (no result: ELG1 repair inh, SW480 rereplic, MCF10A rereplic)
NS(=O)(=O)c1ccc(CCNC(=O)c2ccc(Cl)c(S(=O)(=O)N3CCCCC3)c2)cc1	ELG1 repair inh 16µM (no result: RORgamma inh, Gal4-VP16 FLuc)
O=C(N/N=C\c1ccc(COc2ccc([N+](=O)[O-])cc2)o1)c1cccc(Cl)c1	RORgamma inh 1.8µM, ELG1 repair inh inconclusive, Gal4-VP16 FLuc 2.5µM
CCN1CCCC(OC(=O)C(c2ccccc2)c2ccccc2)C1 (configuration not stated)	SW480 rereplic inconclusive, MCF10A rereplic inconclusive
Cc1ccccc1-[n+]1c(-c2ccccc2)cc(-c2ccccc2)cc1-c1ccccc1	ELG1 repair inh inconclusive, SW480 rereplic 2.3µM (no result: RORgamma inh, Gal4-VP16 FLuc)
C#C[C@@]1(O)CC[C@@H]2[C@@H]3CCC4=CC(=O)CC[C@@]4(C)[C@H]3CC[C@]21C	none (no result: ELG1 repair inh, SW480 rereplic, MCF10A rereplic)
O=C(Nc1ccc(Br)cc1C(=O)O)c1ccc2c(c1)C(=O)N(Cc1ccccc1)C2=O	RORgamma inh 10µM, Gal4-VP16 FLuc inconclusive, MCF10A rereplic inconclusive
Clc1ccc(-c2nc3ccc(Cl)cn3c2CN2CCOCC2)cc1	RORgamma inh inconclusive, ELG1 repair inh inconclusive, Gal4-VP16 FLuc inconclusive
Cc1ccc(C2C(=O)NC(=O)NC2=O)cc1	SW480 rereplic 18µM (no result: RORgamma inh, ELG1 repair inh, Gal4-VP16 FLuc)
c1ccc2c(c1)CSc1ccccc1N2	none (no result: RORgamma inh, ELG1 repair inh, Gal4-VP16 FLuc)
CCN(c1ccc(C)cc1C)S(=O)(=O)c1nnc(NC(=O)c2ccco2)s1	RORgamma inh inconclusive, SW480 rereplic inconclusive, MCF10A rereplic 21µM
Cn1cccc1/C=C1\C(=O)NC(=O)N(Cc2ccco2)C1=O	none
CN1/C(=C\C=C2C(=O)NC(=O)NC2=O)C(C)(C)c2ccccc21	ELG1 repair inh inconclusive
C=Cc1cc(OC)c2c(c1)c(=O)oc1c2cc(OC)c2c(O)ccc(C3OC(C)C(O)C(C)(O)C3O)c21 (configuration not stated)	SW480 rereplic 8.2µM, MCF10A rereplic 3.7µM (no result: RORgamma inh, ELG1 repair inh, Gal4-VP16 FLuc)
CCOC(=O)C1(CCOc2ccccc2)CCN(C(C)CSC)CC1 (configuration not stated)	none
CCOc1cc2c(cc1OCC)-n1cccc1C(c1ccc(C(C)C)cc1)NC2 (configuration not stated)	RORgamma inh inconclusive, ELG1 repair inh inconclusive, SW480 rereplic inconclusive, Gal4-VP16 FLuc inconclusive, MCF10A rereplic 18µM
Nc1ccc([N+](=O)[O-])cc1N	none (no result: ELG1 repair inh, SW480 rereplic, MCF10A rereplic)
Oc1ccccc1-[n+]1c(-c2ccccc2)cc(-c2ccccc2)cc1-c1ccccc1	ELG1 repair inh inconclusive (no result: RORgamma inh, Gal4-VP16 FLuc)
O=C(Nc1ccc(Cl)c(Cl)c1)c1ccco1	RORgamma inh inconclusive, ELG1 repair inh inconclusive, Gal4-VP16 FLuc inconclusive
COc1ccc(NC2Oc3cc4c(cc3C(c3cc(OC)c(OC)c(OC)c3)C2C)OCO4)cc1 (configuration not stated)	SW480 rereplic 1µM, MCF10A rereplic 0.58µM (no result: RORgamma inh, ELG1 repair inh, Gal4-VP16 FLuc)
COc1ccc(-c2nc3ccccc3c(=O)n2-c2nccs2)cc1	RORgamma inh 6.3µM, Gal4-VP16 FLuc inconclusive
O=C(c1ccccc1)C(CN1CCCC1)c1ccccc1 (configuration not stated)	RORgamma inh 5.6µM, ELG1 repair inh 18µM, SW480 rereplic 7.3µM, Gal4-VP16 FLuc 4.5µM, MCF10A rereplic 3.3µM
C=CCBr	none (no result: ELG1 repair inh, SW480 rereplic, MCF10A rereplic)
Cc1cc(C)nc(N/N=C/C2=C(O)CC(c3ccccc3)CC2=O)n1 (configuration not stated)	RORgamma inh inconclusive, ELG1 repair inh inconclusive (no result: SW480 rereplic, MCF10A rereplic)
C/C(CC(=O)Nc1ccc(Cl)cn1)=N\NC(=O)Cc1cccs1	ELG1 repair inh inconclusive
CC1=CC(=O)C2=C(C)C[C@@H](O)[C@@H]3[C@@H](OC(=O)[C@H]3C)[C@H]12	none (no result: ELG1 repair inh, SW480 rereplic, MCF10A rereplic)
CCCC/C=C/[C@@H](NP(=O)(c1ccccc1)c1ccccc1)c1ccccc1OC	none (no result: ELG1 repair inh, SW480 rereplic, MCF10A rereplic)
CC(C)CNC(=O)c1c(N)n(Cc2ccc3c(c2)OCO3)c2nc3ccccc3nc12	RORgamma inh inconclusive, ELG1 repair inh inconclusive, SW480 rereplic 2.6µM, Gal4-VP16 FLuc 7.1µM, MCF10A rereplic inconclusive
CC(C)OP(=O)(Oc1ccc(C(O)C(Cl)(Cl)Cl)cc1)OC(C)C (configuration not stated)	ELG1 repair inh 18µM
CC1(C)C[C@H]2C=C(C=O)[C@]3(C=O)C[C@]3(C)[C@H]2C1	RORgamma inh 1.4µM, ELG1 repair inh 5.8µM, SW480 rereplic 9.2µM, Gal4-VP16 FLuc 1.1µM, MCF10A rereplic 2.1µM
C=C(C)[C@H]1Cc2c(ccc3c2O[C@@H]2COc4cc(OC)c(OC)cc4[C@@H]2C3=O)O1	RORgamma inh inconclusive, SW480 rereplic inconclusive, Gal4-VP16 FLuc inconclusive, MCF10A rereplic 3.9µM! (no result: ELG1 repair inh)
ClCC(Cl)Cl	none (no result: ELG1 repair inh, SW480 rereplic, MCF10A rereplic)
COCCO[C@H]1CC[C@@]2(C)C(=CCC3C2CC[C@@]2(C)C3CC[C@]2(C)O)C1 (some centres not stated)	ELG1 repair inh 18µM, SW480 rereplic inconclusive, MCF10A rereplic inconclusive (no result: RORgamma inh, Gal4-VP16 FLuc)
